For four compounds, inhibition results are on record in ChEMBL document CHEMBL1961873, “Compounds: GSK PKIS; Assays: Nanosyn kinase panel” (2012).

The target in assay [1] is T1, Serine/threonine-protein kinase D2 (Homo sapiens) (UniProt Q9BZL6).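 Also: mean value of PRKD2 inhibition, from the GSK PKIS screening panel.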
T1 sequence (whole entry): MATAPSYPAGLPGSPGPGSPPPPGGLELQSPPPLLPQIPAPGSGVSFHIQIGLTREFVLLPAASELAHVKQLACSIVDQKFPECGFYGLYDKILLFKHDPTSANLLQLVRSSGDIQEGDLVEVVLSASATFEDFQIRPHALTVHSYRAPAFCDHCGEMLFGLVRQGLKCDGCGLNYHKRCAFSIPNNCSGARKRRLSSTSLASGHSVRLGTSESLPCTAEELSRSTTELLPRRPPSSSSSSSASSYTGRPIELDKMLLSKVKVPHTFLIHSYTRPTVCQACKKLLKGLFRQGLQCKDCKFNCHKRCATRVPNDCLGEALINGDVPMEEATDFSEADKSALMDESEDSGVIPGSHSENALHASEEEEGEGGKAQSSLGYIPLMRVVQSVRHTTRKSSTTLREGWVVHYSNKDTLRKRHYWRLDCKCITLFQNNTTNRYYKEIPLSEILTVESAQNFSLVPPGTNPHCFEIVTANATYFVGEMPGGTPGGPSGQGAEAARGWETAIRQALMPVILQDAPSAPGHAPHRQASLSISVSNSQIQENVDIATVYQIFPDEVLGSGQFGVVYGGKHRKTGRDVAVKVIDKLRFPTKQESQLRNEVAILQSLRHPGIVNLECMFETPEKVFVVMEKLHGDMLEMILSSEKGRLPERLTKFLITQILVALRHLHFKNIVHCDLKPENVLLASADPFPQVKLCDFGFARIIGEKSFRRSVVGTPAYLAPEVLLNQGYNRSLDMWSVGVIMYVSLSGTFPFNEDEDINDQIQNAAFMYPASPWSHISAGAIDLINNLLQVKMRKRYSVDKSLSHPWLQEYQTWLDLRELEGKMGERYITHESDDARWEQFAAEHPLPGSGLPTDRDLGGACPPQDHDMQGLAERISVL
As to conditions: at 1 µM.

Assay [2] has as its target T2, Serine/threonine-protein kinase D3 (Homo sapiens) (UniProt O94806).
T2 sequence (whole entry): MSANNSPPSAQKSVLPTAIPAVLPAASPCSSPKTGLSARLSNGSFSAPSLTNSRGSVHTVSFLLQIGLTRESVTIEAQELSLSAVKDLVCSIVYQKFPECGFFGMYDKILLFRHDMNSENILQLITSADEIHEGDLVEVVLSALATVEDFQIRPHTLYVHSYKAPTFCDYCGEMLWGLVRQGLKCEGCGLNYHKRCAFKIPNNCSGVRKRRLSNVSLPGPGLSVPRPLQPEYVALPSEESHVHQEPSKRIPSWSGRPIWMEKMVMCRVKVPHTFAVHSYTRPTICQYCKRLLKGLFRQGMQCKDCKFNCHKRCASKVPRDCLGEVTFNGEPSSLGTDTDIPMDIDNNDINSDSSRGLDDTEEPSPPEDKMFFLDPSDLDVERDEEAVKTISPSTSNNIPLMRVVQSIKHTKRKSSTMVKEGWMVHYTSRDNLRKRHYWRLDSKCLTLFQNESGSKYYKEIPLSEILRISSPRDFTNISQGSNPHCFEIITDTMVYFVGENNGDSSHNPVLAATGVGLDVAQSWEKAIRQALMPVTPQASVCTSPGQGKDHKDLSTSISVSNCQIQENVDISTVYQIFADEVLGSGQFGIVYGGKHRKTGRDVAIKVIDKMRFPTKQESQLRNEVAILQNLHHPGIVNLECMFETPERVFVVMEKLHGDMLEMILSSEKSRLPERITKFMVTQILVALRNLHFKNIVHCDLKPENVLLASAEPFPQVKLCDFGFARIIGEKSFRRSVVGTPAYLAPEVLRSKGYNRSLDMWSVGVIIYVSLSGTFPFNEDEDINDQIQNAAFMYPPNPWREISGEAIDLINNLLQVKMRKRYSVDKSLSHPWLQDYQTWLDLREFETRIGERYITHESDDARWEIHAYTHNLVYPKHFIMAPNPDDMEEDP
Particulars: at 0.1 µM.

The target in assay [3] is T2, Serine/threonine-protein kinase D3 (Homo sapiens). As to conditions: at 1 µM.
The target of assay [4] is T3, cGMP-dependent protein kinase 1 (Homo sapiens) (UniProt Q13976).
T3 sequence (whole entry): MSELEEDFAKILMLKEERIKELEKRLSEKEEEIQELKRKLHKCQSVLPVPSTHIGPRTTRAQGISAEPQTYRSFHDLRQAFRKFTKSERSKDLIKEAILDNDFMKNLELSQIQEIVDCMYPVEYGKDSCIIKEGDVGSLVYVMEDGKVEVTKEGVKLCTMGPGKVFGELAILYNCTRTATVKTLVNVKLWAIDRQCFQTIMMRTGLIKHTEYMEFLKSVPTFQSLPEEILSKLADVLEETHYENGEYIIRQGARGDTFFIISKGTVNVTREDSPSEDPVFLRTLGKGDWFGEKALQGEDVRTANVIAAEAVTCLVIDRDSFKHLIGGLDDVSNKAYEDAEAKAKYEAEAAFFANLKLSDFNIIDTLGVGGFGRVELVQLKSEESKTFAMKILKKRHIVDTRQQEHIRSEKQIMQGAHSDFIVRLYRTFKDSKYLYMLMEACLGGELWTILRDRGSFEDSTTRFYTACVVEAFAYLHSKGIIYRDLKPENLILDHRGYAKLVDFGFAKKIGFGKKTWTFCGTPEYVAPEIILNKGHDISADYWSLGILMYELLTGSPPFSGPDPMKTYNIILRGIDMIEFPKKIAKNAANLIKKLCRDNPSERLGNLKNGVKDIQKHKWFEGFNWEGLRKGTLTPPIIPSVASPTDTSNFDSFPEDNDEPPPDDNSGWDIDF
As to conditions: at 0.1 µM.

In assay [5] the target is T3, cGMP-dependent protein kinase 1 (Homo sapiens). Particulars: at 1 µM.
Assay [6] deals with T4, cGMP-dependent protein kinase 2 (Homo sapiens) (UniProt Q13237).
T4 sequence (whole entry): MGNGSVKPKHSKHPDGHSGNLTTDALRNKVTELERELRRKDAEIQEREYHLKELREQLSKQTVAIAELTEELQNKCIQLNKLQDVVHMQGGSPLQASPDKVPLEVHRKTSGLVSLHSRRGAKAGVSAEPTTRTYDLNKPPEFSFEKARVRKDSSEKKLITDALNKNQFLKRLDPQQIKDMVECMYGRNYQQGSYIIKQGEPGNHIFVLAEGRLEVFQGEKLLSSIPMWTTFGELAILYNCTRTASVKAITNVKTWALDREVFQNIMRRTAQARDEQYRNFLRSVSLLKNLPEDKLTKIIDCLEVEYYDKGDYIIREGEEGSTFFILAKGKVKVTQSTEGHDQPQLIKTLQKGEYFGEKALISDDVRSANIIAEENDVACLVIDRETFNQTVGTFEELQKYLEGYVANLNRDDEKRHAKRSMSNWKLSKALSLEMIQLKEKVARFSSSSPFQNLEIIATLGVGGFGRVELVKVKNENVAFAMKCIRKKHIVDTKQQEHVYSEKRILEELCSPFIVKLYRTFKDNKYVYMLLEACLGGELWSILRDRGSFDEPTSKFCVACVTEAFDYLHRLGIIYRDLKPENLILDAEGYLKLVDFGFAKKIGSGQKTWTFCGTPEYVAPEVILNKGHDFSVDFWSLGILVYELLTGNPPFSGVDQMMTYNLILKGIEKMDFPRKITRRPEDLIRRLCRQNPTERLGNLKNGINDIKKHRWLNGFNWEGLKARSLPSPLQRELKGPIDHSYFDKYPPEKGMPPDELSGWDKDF
As to conditions: at 0.1 µM.

The target of assay [7] is T4, cGMP-dependent protein kinase 2 (Homo sapiens). As to conditions: at 1 µM.
For assay [8], the target named is T5, cAMP-dependent protein kinase catalytic subunit PRKX (Homo sapiens) (UniProt P51817).
T5 sequence (whole entry): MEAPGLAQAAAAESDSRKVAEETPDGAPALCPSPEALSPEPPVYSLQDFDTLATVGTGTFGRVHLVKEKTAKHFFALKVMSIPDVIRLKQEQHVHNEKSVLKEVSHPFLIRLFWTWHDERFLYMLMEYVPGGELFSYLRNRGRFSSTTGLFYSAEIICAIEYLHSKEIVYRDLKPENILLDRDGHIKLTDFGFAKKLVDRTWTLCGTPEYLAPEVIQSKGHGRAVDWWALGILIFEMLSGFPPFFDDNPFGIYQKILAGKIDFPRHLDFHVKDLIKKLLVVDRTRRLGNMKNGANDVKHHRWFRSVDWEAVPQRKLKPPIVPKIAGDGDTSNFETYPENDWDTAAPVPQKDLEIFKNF
As to conditions: at 0.1 µM.

For assay [9], the target named is T5, cAMP-dependent protein kinase catalytic subunit PRKX (Homo sapiens). Particulars: at 1 µM.
In assay [10] the target is Rho-associated protein kinase 1 (Homo sapiens) (UniProt Q13464). As to conditions: at 0.1 µM.
Chain of Rho-associated protein kinase 1 (Homo sapiens) (Q13464 2-1354 limits assumed): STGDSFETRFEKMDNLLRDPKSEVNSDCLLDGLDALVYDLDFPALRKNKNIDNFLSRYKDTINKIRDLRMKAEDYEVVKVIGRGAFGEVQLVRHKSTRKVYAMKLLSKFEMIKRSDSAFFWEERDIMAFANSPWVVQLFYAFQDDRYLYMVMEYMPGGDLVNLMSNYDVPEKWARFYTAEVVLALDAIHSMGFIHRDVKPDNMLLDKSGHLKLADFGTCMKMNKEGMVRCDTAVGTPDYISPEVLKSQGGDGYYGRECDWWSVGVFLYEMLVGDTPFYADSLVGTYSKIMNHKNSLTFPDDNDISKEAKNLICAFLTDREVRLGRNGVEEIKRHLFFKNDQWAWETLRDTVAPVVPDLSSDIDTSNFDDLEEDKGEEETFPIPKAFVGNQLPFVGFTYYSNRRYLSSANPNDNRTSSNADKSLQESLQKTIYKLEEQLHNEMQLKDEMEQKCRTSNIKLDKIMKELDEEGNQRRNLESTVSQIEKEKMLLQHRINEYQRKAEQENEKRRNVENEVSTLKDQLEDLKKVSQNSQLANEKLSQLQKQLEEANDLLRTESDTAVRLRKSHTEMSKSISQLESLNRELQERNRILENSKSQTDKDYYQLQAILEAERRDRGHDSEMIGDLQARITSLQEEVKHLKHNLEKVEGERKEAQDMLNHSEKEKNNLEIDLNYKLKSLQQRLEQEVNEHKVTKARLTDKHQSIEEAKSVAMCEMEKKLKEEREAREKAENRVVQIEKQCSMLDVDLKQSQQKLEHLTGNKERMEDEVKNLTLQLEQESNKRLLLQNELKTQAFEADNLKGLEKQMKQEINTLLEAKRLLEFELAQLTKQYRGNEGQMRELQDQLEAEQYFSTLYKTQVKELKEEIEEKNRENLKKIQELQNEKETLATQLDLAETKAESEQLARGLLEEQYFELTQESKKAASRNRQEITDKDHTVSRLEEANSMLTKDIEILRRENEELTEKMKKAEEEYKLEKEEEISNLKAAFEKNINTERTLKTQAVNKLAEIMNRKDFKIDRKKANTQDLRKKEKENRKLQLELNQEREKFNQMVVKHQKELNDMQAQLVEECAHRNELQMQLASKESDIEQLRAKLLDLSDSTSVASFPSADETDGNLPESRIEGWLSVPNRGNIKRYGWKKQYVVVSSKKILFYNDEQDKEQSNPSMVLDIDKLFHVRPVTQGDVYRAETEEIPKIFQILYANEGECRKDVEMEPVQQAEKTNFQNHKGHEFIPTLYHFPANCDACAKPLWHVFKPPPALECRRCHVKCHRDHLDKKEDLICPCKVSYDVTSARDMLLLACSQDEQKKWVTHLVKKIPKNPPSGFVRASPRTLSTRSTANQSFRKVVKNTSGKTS
Assay [11] shares this target. Particulars: at 1 µM.
Assay [12] has as its target Rho-associated protein kinase 2 (Homo sapiens) (UniProt O75116). As to conditions: at 0.1 µM.
Assay [13] has the same target. As to conditions: at 1 µM.
In assay [14] the target is Ribosomal protein S6 kinase alpha-1 (Homo sapiens) (UniProt Q15418). As to conditions: at 0.1 µM.
Assay [15] has the same target. Particulars: at 1 µM.
Assay [16] addresses Ribosomal protein S6 kinase alpha-3 (Homo sapiens) (UniProt P51812). As to conditions: at 0.1 µM.
Assay [17] has the same target. Particulars: at 1 µM.
Assay [18] concerns the target Ribosomal protein S6 kinase alpha-2 (Homo sapiens) (UniProt Q15349). Particulars: at 0.1 µM.
Assay [19] has the same target. As to conditions: at 1 µM.
Assay [20] addresses Ribosomal protein S6 kinase alpha-6 (Homo sapiens) (UniProt Q9UK32). As to conditions: at 0.1 µM.

Chain of Ribosomal protein S6 kinase alpha-3 (Homo sapiens) (P51812 whole entry): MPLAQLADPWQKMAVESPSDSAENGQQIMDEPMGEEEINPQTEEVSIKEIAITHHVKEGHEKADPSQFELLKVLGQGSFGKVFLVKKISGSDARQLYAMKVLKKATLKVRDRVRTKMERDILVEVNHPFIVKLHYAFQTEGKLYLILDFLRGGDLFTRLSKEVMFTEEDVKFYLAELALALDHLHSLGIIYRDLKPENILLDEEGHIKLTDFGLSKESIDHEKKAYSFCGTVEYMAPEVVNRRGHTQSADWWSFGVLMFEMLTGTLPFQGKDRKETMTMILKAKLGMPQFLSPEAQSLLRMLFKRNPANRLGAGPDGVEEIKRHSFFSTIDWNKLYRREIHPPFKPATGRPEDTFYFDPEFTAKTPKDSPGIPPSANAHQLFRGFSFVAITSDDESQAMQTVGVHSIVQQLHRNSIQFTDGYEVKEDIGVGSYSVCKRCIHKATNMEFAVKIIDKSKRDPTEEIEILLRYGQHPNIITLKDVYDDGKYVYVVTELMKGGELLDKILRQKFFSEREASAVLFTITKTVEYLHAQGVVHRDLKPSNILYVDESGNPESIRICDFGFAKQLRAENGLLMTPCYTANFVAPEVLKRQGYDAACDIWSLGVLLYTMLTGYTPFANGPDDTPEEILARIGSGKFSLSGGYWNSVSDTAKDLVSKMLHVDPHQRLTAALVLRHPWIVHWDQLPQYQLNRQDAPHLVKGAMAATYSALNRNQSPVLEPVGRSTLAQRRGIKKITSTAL
Chain of Ribosomal protein S6 kinase alpha-6 (Homo sapiens) (Q9UK32 whole entry): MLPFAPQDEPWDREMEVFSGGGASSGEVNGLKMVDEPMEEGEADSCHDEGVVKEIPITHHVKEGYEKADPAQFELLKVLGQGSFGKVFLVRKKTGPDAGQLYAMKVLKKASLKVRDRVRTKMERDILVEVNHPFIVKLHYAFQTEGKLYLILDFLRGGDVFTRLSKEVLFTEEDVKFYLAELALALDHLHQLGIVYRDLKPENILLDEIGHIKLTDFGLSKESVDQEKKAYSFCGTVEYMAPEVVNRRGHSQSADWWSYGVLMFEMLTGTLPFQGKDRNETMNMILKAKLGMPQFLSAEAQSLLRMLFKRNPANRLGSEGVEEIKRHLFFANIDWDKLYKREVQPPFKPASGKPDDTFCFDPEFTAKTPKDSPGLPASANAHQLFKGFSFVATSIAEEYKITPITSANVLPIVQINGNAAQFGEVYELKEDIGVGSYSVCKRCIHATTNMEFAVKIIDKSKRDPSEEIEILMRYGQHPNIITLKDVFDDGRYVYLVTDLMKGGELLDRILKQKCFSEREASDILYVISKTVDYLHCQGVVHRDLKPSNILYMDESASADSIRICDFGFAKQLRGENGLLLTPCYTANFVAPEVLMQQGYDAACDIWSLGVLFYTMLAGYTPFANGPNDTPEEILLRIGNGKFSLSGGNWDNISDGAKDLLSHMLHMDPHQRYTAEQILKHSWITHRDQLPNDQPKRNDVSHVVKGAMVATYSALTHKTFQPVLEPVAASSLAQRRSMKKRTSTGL
Chain of Rho-associated protein kinase 2 (Homo sapiens) (O75116 whole entry, looked up): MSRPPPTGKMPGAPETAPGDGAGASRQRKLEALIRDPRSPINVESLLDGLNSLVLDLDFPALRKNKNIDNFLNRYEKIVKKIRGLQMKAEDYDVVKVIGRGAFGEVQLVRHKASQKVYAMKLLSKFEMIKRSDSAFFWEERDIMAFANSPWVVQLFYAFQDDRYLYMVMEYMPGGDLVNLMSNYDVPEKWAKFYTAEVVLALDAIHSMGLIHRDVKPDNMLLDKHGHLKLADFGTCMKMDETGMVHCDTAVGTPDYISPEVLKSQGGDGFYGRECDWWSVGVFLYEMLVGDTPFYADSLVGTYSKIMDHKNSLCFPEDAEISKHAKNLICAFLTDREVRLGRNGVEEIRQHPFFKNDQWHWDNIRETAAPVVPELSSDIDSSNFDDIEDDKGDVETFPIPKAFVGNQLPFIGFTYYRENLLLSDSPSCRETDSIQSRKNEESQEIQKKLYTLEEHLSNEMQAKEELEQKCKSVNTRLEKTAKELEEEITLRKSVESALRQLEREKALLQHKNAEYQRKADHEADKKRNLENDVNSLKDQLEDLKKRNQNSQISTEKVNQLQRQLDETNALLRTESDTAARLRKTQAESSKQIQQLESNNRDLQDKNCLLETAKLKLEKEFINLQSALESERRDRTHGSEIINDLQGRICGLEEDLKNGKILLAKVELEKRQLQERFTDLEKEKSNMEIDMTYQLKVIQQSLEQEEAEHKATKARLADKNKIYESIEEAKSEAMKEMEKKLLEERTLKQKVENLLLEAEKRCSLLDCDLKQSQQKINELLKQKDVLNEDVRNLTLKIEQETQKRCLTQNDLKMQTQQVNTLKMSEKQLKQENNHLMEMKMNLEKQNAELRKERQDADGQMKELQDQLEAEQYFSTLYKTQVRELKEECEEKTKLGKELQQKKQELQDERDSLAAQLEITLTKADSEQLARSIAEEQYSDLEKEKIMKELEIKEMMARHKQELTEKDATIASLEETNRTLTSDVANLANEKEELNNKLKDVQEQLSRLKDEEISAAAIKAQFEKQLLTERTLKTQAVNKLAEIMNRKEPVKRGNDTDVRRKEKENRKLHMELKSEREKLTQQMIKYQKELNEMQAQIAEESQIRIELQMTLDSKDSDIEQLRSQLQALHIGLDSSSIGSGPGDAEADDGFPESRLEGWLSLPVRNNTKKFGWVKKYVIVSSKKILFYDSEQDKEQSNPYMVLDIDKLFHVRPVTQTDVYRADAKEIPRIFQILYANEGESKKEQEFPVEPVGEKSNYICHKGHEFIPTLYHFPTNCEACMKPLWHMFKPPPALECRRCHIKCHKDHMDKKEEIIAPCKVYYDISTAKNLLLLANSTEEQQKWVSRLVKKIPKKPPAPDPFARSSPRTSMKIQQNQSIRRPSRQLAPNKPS
Chain of Ribosomal protein S6 kinase alpha-2 (Homo sapiens) (Q15349 whole entry): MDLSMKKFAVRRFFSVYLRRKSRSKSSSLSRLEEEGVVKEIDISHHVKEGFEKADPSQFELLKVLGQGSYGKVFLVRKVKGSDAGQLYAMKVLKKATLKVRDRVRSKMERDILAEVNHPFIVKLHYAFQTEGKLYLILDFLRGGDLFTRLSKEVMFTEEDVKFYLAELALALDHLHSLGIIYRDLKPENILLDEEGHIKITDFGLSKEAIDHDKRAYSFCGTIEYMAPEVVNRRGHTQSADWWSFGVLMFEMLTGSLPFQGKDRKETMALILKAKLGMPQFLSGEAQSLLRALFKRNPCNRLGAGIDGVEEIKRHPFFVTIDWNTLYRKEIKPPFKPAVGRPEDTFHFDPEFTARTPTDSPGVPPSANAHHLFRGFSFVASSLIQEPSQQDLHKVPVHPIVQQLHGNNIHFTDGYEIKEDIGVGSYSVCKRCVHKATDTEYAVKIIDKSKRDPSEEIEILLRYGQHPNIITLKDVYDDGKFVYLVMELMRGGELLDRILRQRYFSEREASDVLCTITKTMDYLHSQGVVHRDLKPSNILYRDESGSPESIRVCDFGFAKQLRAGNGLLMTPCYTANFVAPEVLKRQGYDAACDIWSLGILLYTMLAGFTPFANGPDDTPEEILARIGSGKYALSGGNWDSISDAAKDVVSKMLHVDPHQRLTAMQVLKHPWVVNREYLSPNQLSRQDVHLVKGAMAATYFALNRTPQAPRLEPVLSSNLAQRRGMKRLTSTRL

Regarding `CN1CCN(C(=O)c2ccc(NC(=O)Nc3ccc(N(C)c4ccnc(Nc5ccc(CS(C)(=O)=O)cc5)n4)cc3)cc2)CC1`, the inhibition in assay [1] was found to be 3.43%; in assay [2], 1.06%; in [3] it was 3.69%; in [4], 1.76%; in assay [5], 3.23%; in [6], 1.26%. Further, the inhibition in assay [7] came out at 1.71%; in assay [8], 1.71%; in assay [9], 0.77%; in [10], 2.82%; in assay [11], 18.7%; in assay [12], 11.3%. In addition, the inhibition turned out to be 52% in assay [13]; 0.85% in [14]; 2.5% in assay [15]; 0.47% in assay [16]; 2.98% in assay [17]; 2.14% in assay [18]. In addition, the inhibition was 4.07% in [19] and 2.06% in assay [20].

For `COc1ccc(-c2nn3ncccc3c2-c2ccnc(Nc3cccc(C(F)(F)F)c3)n2)cc1`, the inhibition in assay [1] was found to be 3.1%; in assay [2], 3.18%; in [3] it was 3.3%; in [4] it was 1.97%; in assay [5] it was 2.64%; in [6], 1.78%. Moreover, the inhibition in assay [7] came to 2.6%; in [8], 2.11%; in assay [9], 1.89%; in [10], 0.25%; in [11] it was 0.6%; in assay [12] it was 2.74%. The inhibition in [13] was 1.41%; in assay [14], 1.07%; in assay [15] it was 2.11%; in [16], 1.27%; in [17], 1.97%; in assay [18], 1.64%. Moreover, the inhibition in assay [19] worked out at 2.11%; in [20], 0.81%.

Consider `COc1cc2ncnc(Nc3ccc(C)c(O)c3)c2cc1OC`, for which the inhibition in [1] stood at 10.5%; in assay [2], 5.98%; in assay [3], 8.58%; in assay [4], 3.2%; in assay [5], 3.61%; in assay [6], 2.18%. Besides, the inhibition is 3.65% in assay [7]; 2.05% in assay [8]; 2.06% in [9]; 0.48% in [10]; 0.99% in assay [11]; 3.05% in assay [12]. Further, the inhibition was 3.9% in assay [13]; 1.8% in [14]; 6.05% in [15]; 1.52% in assay [16]; 3.02% in assay [17]; 3.28% in assay [18]. The inhibition turned out to be 3.51% in [19] and 2.48% in [20].

In the case of `NS(=O)(=O)c1ccc(NC=C2C(=O)Nc3ccc4ncsc4c32)cc1`, the inhibition in assay [1] came to 79%; in assay [2], 19.4%; in assay [3], 76.3%; in assay [4], 6.31%; in assay [5], 28.6%; in assay [6], 18.4%. In addition, the inhibition came to 61.7% in [7]; 2.2% in assay [8]; 12.2% in assay [9]; 15.5% in assay [10]; 55.1% in assay [11]; 27.4% in assay [12]. Besides, the inhibition is 69.4% in assay [13]; 15.1% in [14]; 53.4% in [15]; 17.7% in assay [16]; 57.1% in assay [17]; 34.3% in assay [18]. In addition, the inhibition in [19] is 80.5%; in assay [20], 29.3%.
